Pf growth 48h – P. falciparum growth inhibition at 48 hours (one generation); AID 504832; actives 5.9% (n = 310,000); Potency, µM (highest dose often 28.7 µM), without a hit: top-dose activity change, negative = inhibition, most hits filed as inhibitors; P. falciparum luciferase growth in erythrocytes, 48 h; also: potency is read from the fitted curve at half-maximal effect; % is scaled to controls: 0 for no effect and ±100 for the full control effect
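Growth was read as firefly luciferase luminescence after a 48 h, 37 C, 5% CO2 exposure of compounds to reporter-bearing P. falciparum cultures (0.1% parasitemia, 2% hematocrit final) in Albumax-supplemented RPMI 1640.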
MARV entry inh – Marburg virus entry inhibition. Marburg virus pseudotyped entry inhibition, cell reporter. actives 1.8% (n = 300,000). Potency, µM (top dose mostly 37.8 µM), for the others: at the highest dose activity change, negative = inhibition, most hits filed as inhibitors; calls by dose curve; tested in HEK293 cells; also: potency is read from the fitted curve at half-maximal effect; % is scaled to controls: 0 for no effect and ±100 for the full control effect
Shiga toxin inh – blocks Shiga toxin action in Vero cells; Vero cells, Shiga toxin protein synthesis inhibition reporter; inhibition, % at 38.7 µM; actives 9.2% (n = 290,000); AID 2315; in the data active = inhibition mostly above about 28%, no sharp cut-off; inactive = mostly below about 43%; also: 0% is about no effect
Pf growth 96h – inhibits malaria parasite growth, 96 h; P. falciparum luciferase reporter growth, 96 h; Potency, µM (titrated, usually from 28.7 µM), inactives show at the top dose activity change, negative = inhibition, actives largely listed as inhibitors; actives 6.9% (n = 320,000); AID 504834; also: potency is read from the fitted curve at half-maximal effect; % is scaled to controls: 0 for no effect and ±100 for the full control effect
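P. falciparum expressing integrated firefly luciferase grown in erythrocytes (2% hematocrit, 0.05% parasitemia final) with compounds for 96 hours at 37 C, 5% CO2. Growth inhibition read as loss of luminescence after adding luciferase detection reagent.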
Cycloheximide cs – counter-screen hit for Shiga toxin inhibitors, cycloheximide. cell reporter, cycloheximide protein synthesis inhibition counterscreen. actives 12% (n = 300,000). max response, %. AID 2314; in the data active = max response mostly above about 13%, no sharp cut-off; inactive = mostly below about 14%; also: read at 38.3 µM for the half of the compounds with a filed dose; 0% is about no effect
Lassa entry inh – Lassa virus entry inhibition; Lassa virus pseudotype entry inhibition, cell reporter; Potency, µM (highest dose often 37.9 µM), inactives show top-dose activity change, negative = inhibition, usual class: inhibitors; actives 1.2% (n = 300,000); AID 540256; calls by dose curve; tested in HEK293 cells; also: potency is read from the fitted curve at half-maximal effect; % is scaled to controls: 0 for no effect and ±100 for the full control effect; nearly all actives have a fitted effect of over 50% in size
Numbers without * were called inactive; i = inactive; ? = inconclusive; nt = no result given; + = active, no number; [ ] = remark or other dose. Shown are actives, neighbours in structure and some others; about 19% of the full set was active somewhere. Unless noted, calls follow the shape of the dose curve; as a rule, active = well fitted inhibition curve with a large enough effect; inconclusive = small, poorly fitted or top-dose-only effect, or another doubt; inactive = no such curve, though single readings can be large or run the other way.

SMILES	Pf growth 48h	MARV entry inh	Shiga toxin inh	Pf growth 96h	Cycloheximide cs	Lassa entry inh
O=C(NCCN1CCOCC1)c1ccc(Cl)c(S(=O)(=O)N2CCCCC2)c1	-4.0%	-8.9%	5.9	?	-1.0	?
COc1cc(/C=C/C(=O)c2ccc(O)cc2)ccc1OCC#N	13.1µM*	?	84.8*	?	70.6*	1.58µM*
O=C(CN(C(=O)c1csnn1)c1ccccc1)NCCc1ccccc1	0.0%	-19.5%[46.1 µM]	-5.0	60.9%	-6.0	19.8%
CSc1ccccc1C(=O)N(C)Cc1ccccc1	6.8%	-9.2%[46.1 µM]	-10.0	83.3%	-0.7	nt
Clc1ccc(-n2cnnn2)cc1	11.3%	2.5%	-15.2	?	-3.7	17.4%
C/C(CC(=O)Nc1ccc(Cl)c(Cl)c1)=N\NC(N)=S	13.1µM*	-3.3%	18.6	5.8%	-2.7	?
COc1cccc(CN2CCNC(=O)C2CC(=O)NCCn2cccn2)c1OC (stereo not given)	-2.0%	nt	11.2	?	-3.3	nt
CCOC(=O)c1c(/N=C/c2ccc(OC)cc2O)sc2c1CCN(C)C2	10.4µM*	nt	22.2	5.22µM*	2.5	nt
CCOc1ccc(CNC(=O)c2ccccc2NC(=O)C2=CSCCO2)cc1	?	-10.5%[46.1 µM]	-12.4	-4.7%	1.0	-6.8%[46.1 µM]
O=C(CN1CCC(NC(=O)C2CCCCC2)CC1)Nc1cccc(F)c1	-12.0%	7.5%[46.1 µM]	13.4	22.0%	-3.2	-1.2%
C=CCn1c(C)cc(C(=O)Cn2nc(C(=O)O)c3ccccc3c2=O)c1C	141.5%	nt	55.7*	116.0%	31.6*	nt
COc1c(C)cc(C(=O)C2CCCN(Cc3cnc(C)s3)C2)cc1C (stereo not given)	?	29.8%[46.1 µM]	9.5	-14.3%	8.0	-19.3%
O=C(Nc1ccc(-c2nc3cc(Cl)ccc3o2)cc1)C1CCCO1 (stereo not given)	231.9%	?	69.6*	i	29.7*	?
O=C(C(Sc1ccccc1)c1ccccc1)N1CCN(c2ccccc2F)CC1 (stereo not given)	?	?	22.3	35.0%	5.1	?
COc1ccc2[nH]c(=O)c(CNc3cccc(C)c3)cc2c1	?	-31.1%	37.0	?	29.1*	?
O=C(NCCCN1CCCC1=O)c1sc2ccccc2c1Cl	26.8%	17.5%	39.4*	3.5%	29.4*	-1.7%
C(=N\N1CCN(Cc2ccccc2)CC1)/c1cccs1	37.7%	-4.5%	44.9*	39.4%	40.5*	20.1%
CC(C)(C)OC(=O)N1CCOCCOCCNCCOCCOCC1	9.6%	0.4%	4.5	-18.8%	-1.9	-8.4%
Cc1cccc(NC(=O)C(=O)NCC2CCCN2S(=O)(=O)c2cccs2)c1C (stereo not given)	-7.7%	0.7%	nt	7.6%	nt	-19.8%
CC1=CC(C)C2(COC(c3ccc[n+](C)c3)OC2)C(C)C1 (stereo not given)	?	nt	24.5	10.4µM*	7.0	nt
Cc1ccc(NC(=O)COc2ccc(Br)cc2CO)cc1	nt	6.4%	69.5	?	26.5*	22.6%
C[C@H]1CC[C@H]2C(=O)N3[C@H](c4ccccc4Br)[C@@H](C)CC[C@H]3C(=O)N2[C@@H]1c1ccccc1Br	?	?	-6.6	5.22µM*	-2.2	?
c1ccc(CSc2nnnn2-c2ccc3c(c2)OCCO3)nc1	25.8%	20.3%	42.9	8.5%	21.4*	1.0%
COc1cc(C2SCC(=O)N2CCN2CCCCC2)ccc1O (stereo not given)	0.1%	-6.2%[46.1 µM]	-11.0	142.7%	-1.5	-9.7%[46.1 µM]
O=C(COc1ccccc1F)Nc1ccc(-c2nc3ccccc3s2)cc1	91.9%	0.2%[46.1 µM]	nt	173.5%	nt	23.7%[46.1 µM]
SMILES	Pf growth 48h	MARV entry inh	Shiga toxin inh	Pf growth 96h	Cycloheximide cs	Lassa entry inh
COc1cc(/C=N/n2c(C3CCCCC3)n[nH]c2=S)cc(OC)c1O	-12.8%	-6.2%[46.1 µM]	-5.1	0.8%	-0.5	18.0%[46.1 µM]
O=C(Cn1ccc([N+](=O)[O-])n1)Nc1nccs1	15.2%	-0.1%	-6.8	2.1%	-4.6	?
COc1ccccc1C1=NC(c2ccc(C)cc2)N=C1C (stereo not given)	118.2%	nt	130.8*	237.8%	38.7*	nt
Clc1cccc(-c2nn3c(Cn4cnc5ccccc54)nnc3s2)c1	13.1µM*	-38.9%	-20.0	12.8%	-2.5	-18.8%
Cc1cc(C)c(S(=O)(=O)c2c(C)cccc2C)c(OCC(C)C)n1	11.7µM*	?	-29.7	11.7µM*	6.0	22.8%
N#C/C(=C\c1ccc(F)cc1)C(=O)Nc1ccccn1	20.7%	15.1%[46.1 µM]	-6.5	11.1%	-2.3	?
CN(C(=O)COC(=O)CNC(=O)c1ccc(C(C)(C)C)cc1)c1c(N)n(Cc2ccccc2)c(=O)[nH]c1=O	10.9%	?	nt	3.6%	nt	?
COCCNc1c(-c2ccc(OC)c(OC)c2)nc2ccc(Cl)cn12	?	nt	-11.4	18.2%	-5.1	nt
Cc1cc(Br)c(NC(=O)CN2CCCC2)c(Br)c1	37.9%	3.9%	63.7*	44.5%	16.5*	-2.6%
CCN(CC)c1ccc(-n2nc3cc(C)c(NC(=O)c4ccccc4C)cc3n2)c(C)c1	nt	?	21.8	nt	11.0	?
O=C(Nc1ccc(N2CCN(C(=O)c3ccco3)CC2)c(Cl)c1)c1cccs1	5.22µM*	?	28.9*	nt	21.9*	?
CN(C)c1ccc(N=C/C=C2\N(C)c3ccccc3C2(C)C)cc1	?	?	167.2*	?	68.2*	?
CCOC(=O)Cn1c2ccc(F)cc2c2nc(C)sc21	17.1%	3.7%[46.1 µM]	-7.8	?	16.3	4.4%[46.1 µM]
COc1ccc2c(Cl)c(C(=O)NN3CCN(C)CC3)sc2c1	10.7%	11.3%	26.4	?	23.4*	?
O=[N+]([O-])c1ccc(C[n+]2cccc(O)c2)cc1	22.4%	nt	nt	50.5%	nt	nt
O=C(CN1CCCCCCC1)NC(=O)NC1CCCCC1	0.0%	1.9%[46.1 µM]	51.4	?	23.2	-15.0%
CCCCS/C(N)=N/N=C/c1ccccc1O	nt	?	53.9	316.6%	32.5*	?
C=CCNc1nc(-c2ccc(OC)cc2OC)cs1	-30.3%	?	69.2*	?	38.0*	10.0%
Cc1oc2ccc(OC(=O)c3cccs3)cc2c1C(=O)OC(C)C	38.0%	-0.7%	24.0	18.2%	5.2	0.5%
COc1ccc(N2C(=S)NC3c4cc(Cl)ccc4OC2(C)C3C(=O)N(C)C)cc1 (stereo not given)	-1.0%	-12.8%[46.1 µM]	-6.9	?	-1.0	-20.9%[46.1 µM]
CN1CCN(C(=O)c2ccc(Cl)cc2)CC1	-3.5%	-14.6%	nt	2.62µM*	-3.0	17.6%
O=C(O)C(=O)/C(=C\c1ccccc1)c1ccc2ccccc2n1	nt	2.9%	88.8*	393.5%	34.2*	-0.2%
O=C(NCCC1=CCCCC1)c1ccc(Cl)c(S(=O)(=O)N2CCOCC2)c1	5.86µM*	-10.6%	+	-9.1%	11.7	-21.4%
Cc1cc(NC(=O)C(C)SCC(=O)Nc2ccccc2N2CCCC2)no1 (stereo not given)	?	nt	nt	-29.2%	nt	nt
N/C(=N\N=C/c1ccc(Br)cc1)N/N=C\c1ccc(Br)cc1	?	2.9%	-26.5	32.3%	7.9	?
COCCCN1CN(S(=O)(=O)c2ccc(C)cc2C)c2nc3ccccc3nc21	?	nt	-1.7	?	-2.0	nt
COC(=O)/C(C#N)=C/c1ccc(OC(=O)c2ccccn2)cc1	9.4%	5.2%	16.7	53.5%	13.4	10.7%
